We go through 39 compounds from PubChem BioAssay (Tox21).

The structures appear in SMILES notation. Where “and” joins values, the source holds several entries; their conditions need not be identical. Equal entries are not always repeated. Results filed as inconclusive are left out. Where a call stands in place of a potency, no number is given. Where a structure was tested more than once in an assay, its records may differ in their call. Calls of active or inactive are those of the source. Unless noted, calls come from the whole dose curve; as a rule, active = well fitted curve in the direction sought with a large enough effect in the repeat runs; inconclusive = weak or mixed curves; inactive = no such curve, though single readings can be large; an effect the other way counts as inactive or inconclusive.

A short description of one assay: qHTS assay to identify small molecule agonists of the sonic hedgehog signaling (Shh) pathway - cell viability counter screen (AID 1259366). Note: nearly all actives have a fitted effect of over 50% in size. Note: potency is the fitted concentration of half-maximal effect. The settings on record: NIH/3T3 Gli1-Luc viability, CellTiter-Fluor, 24 h; series mostly up to 92.4 µM. In short, it runs like this: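 Cytotoxicity counter screen run in the same wells as the Shh reporter assay. NIH/3T3 cells carrying a Gli1 response element–driven luciferase were treated with DMSO-dissolved compounds for 24hr, and live-cell protease activity was measured with CellTiter-Fluor.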
For the compound `CN(C)c1ccc(N)cc1`, the Potency is 53.2 µM (active).
Still for that read-out and setting: then `C[C@H]1[C@H](c2ccc(Cl)cc2)SC(=O)N1C(=O)NC1CCCCC1`, with “inactive”; and `CNC(C)(C)Cc1ccccc1`, with “inactive”.
On to `CCN(CC)CCN1C(=O)CN=C(c2ccccc2F)c2cc(Cl)ccc21`, for which the Potency result is “inactive”.
On the same count and under the same terms, the entry for `CC(=O)C(Cl)C(=O)N(C)C` (centres undefined) is “inactive”.
As for `CCC(C)Nc1c([N+](=O)[O-])cc(C(C)(C)C)cc1[N+](=O)[O-]` (centres undefined), the Potency result was “inactive”.
On to `CCn1cc[n+](C)c1` (tested in a mixture with another compound), for which the Potency entry is “inactive”.
Same read-out and setting: the entry for `CCC1COC(Cn2cncn2)(c2ccc(Cl)cc2Cl)O1` (centres undefined) is “inactive”; for `O=[N+]([O-])c1ccc(CCl)cc1` it is “inactive”.
On the same count and under the same terms, the entry for `CC(C)N(C(=O)SC/C(Cl)=C/Cl)C(C)C` is “inactive”; for `O.O.O.O=C([O-])[C@H]([O-])[C@@H]([O-])C(=O)[O-].O=C([O-])[C@H]([O-])[C@@H]([O-])C(=O)[O-].[K+].[K+].[Sb+3].[Sb+3]` it is “inactive”.
Same read-out and setting: the entry for `CCCCCCC[CH2][Sn]([Cl])([Cl])[CH2]CCCCCCC` is “inactive”; for `CC(C)N(C(=O)CCl)c1ccccc1` it is 68.6 µM (active) and 9.69 µM (active); for `N#Cc1ccc(N(CC(N)=O)CC(F)(F)F)cc1C(F)(F)F` it is “inactive”.
Consider `Oc1cccc(Cl)c1Cl`, for which the Potency result was “inactive”.
As for `CC(=O)[O-].CC(=O)[O-].CC(=O)[O-].[Sb+3]`, the viability change, negative = cytotoxic is 5.24% [at 3.27 µM] (inactive).

The nature of the next assay: qHTS assay to identify small molecule antagonists of the sonic hedgehog signaling (Shh) pathway - cell viability counter screen (AID 1259367). Note: nearly all actives have a fitted effect of over 55% in size. Note: potency is the fitted concentration of half-maximal effect. The settings on record: NIH/3T3 Gli1-Luc viability, CellTiter-Fluor, 24 h; series mostly up to 92.4 µM. In short, it runs like this:
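After a 4 hr settling period, 3T3 Gli1-Luc cells were treated with DMSO-dissolved chemicals and conditioned medium, kept 24 hr at 37C in 5% CO2, and assayed for viability by CellTiter-Fluor fluorescence following 1 hr reagent incubation.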
For orientation: In qHTS, concentration-response curves come from the screen itself.
Regarding `CCCCCCCCCCCCCCn1cc[n+](C)c1`, the Potency is 19.4 µM (active) and 27 µM (active).
Same read-out and setting: the entry for `O=c1c2ccccc2c(=O)c2c1cc(Cl)c1[nH]c3c([nH]c12)c(Cl)cc1c(=O)c2ccccc2c(=O)c13` is “inactive”.
Same read-out and setting: the figure for `CC(Cc1ccc(OCC(=O)O)cc1)NCC(O)c1csc(C(F)(F)F)n1` (centres undefined) is 3.86 µM (active); for `CCC(C)Br` (centres undefined) it is “inactive”.
On the same count and under the same terms, the entry for `O=[N+]([O-])c1ccccc1-c1ccccc1` is “inactive”.
With `CCN(CC)C(=S)S`, the Potency is 7.65 µM (active) and inactive.
On the same count and under the same terms, the entry for `Cc1c([N+](=O)[O-])c(C)c([N+](=O)[O-])c(C(C)(C)C)c1[N+](=O)[O-]` is “inactive”; for `CCCCON=O` it is “inactive”.
Still for that read-out and setting: the entry for `C[C@@H]1CC2=CC(=O)CC[C@@H]2[C@H]2CC[C@@]3(C)[C@@H](CC[C@]3(C)O)[C@@H]21` is “inactive”.
`CCNS(=O)(=O)C(F)(F)C(F)(F)C(F)(F)C(F)(F)C(F)(F)C(F)(F)C(F)(F)C(F)(F)F`: the Potency is 65.7 µM (active).
On the same count and under the same terms, the entry for `OCC(Br)CBr` (centres undefined) is “inactive”; for `[O]=[Cr][O][Cr]=[O]` it is “inactive”; for `CC(=O)[O-].CC(=O)[O-].O.O.[Zn+2]` it is “inactive”.
On the same count and under the same terms, the entry for `CC1=C2C[C@H]3[C@@H](CC=C4C[C@@H](O)CC[C@@]43C)[C@@H]2CC[C@]12O[C@@H]1C[C@H](C)CN[C@H]1[C@H]2C` is “inactive”; for `CCCCC(CC)COC(=O)c1ccccc1C(=O)OCC(CC)CCCC` (centres undefined) it is “inactive”; for `CN1C(=O)[C@@H](NC(=O)c2cc3ccccc3[nH]2)N=C(c2ccccc2)c2ccccc21` it is “inactive”.
On the same count and under the same terms, then `CSC(=O)c1c(C(F)F)nc(C(F)(F)F)c(C(=O)SC)c1CC(C)C`, with “inactive”; and `C[C@H]1[C@H](c2ccc(Cl)cc2)SC(=O)N1C(=O)NC1CCCCC1`, with “inactive”.
For `CNC(C)(C)Cc1ccccc1`, the Potency result is “inactive”.
The same measure, in the same setting: then `CCN(CC)CCN1C(=O)CN=C(c2ccccc2F)c2cc(Cl)ccc21`, with “inactive”; and `CC(=O)C(Cl)C(=O)N(C)C` (centres undefined), with “inactive”.
The same measure, in the same setting: the entry for `CCC(C)Nc1c([N+](=O)[O-])cc(C(C)(C)C)cc1[N+](=O)[O-]` (centres undefined) is “inactive”; for `CCn1cc[n+](C)c1` (tested in a mixture with another compound) it is “inactive”; for `CCC1COC(Cn2cncn2)(c2ccc(Cl)cc2Cl)O1` (centres undefined) it is “inactive”.
On the same count and under the same terms, then `O=[N+]([O-])c1ccc(CCl)cc1`, with “inactive”; and `CC(C)N(C(=O)SC/C(Cl)=C/Cl)C(C)C`, with “inactive”; and `O.O.O.O=C([O-])[C@H]([O-])[C@@H]([O-])C(=O)[O-].O=C([O-])[C@H]([O-])[C@@H]([O-])C(=O)[O-].[K+].[K+].[Sb+3].[Sb+3]`, with “inactive”.
As for `c1ccc(Nc2ccc(Nc3ccccc3)cc2)cc1`, the Potency entry is “inactive”.
Same read-out and setting: the entry for `COc1ccc(Cc2nccc3cc(OC)c(OC)cc23)cc1OC` is “inactive”; for `CCCCCCC[CH2][Sn]([Cl])([Cl])[CH2]CCCCCCC` it is “inactive”.
Regarding `CC(C)N(C(=O)CCl)c1ccccc1`, the Potency is 30.6 µM (active) and 24.3 µM (active).
In the case of `N#Cc1ccc(N(CC(N)=O)CC(F)(F)F)cc1C(F)(F)F`, the Potency result was “inactive”.
Same read-out and setting: then `Oc1cccc(Cl)c1Cl`, with “inactive”; and `ClC1=C(Cl)[C@]2(Cl)[C@@H]3[C@H]4C[C@H]([C@@H]5O[C@H]45)[C@@H]3[C@@]1(Cl)C2(Cl)Cl`, with 68.5 µM (active).
On to `CC(=O)[O-].CC(=O)[O-].CC(=O)[O-].[Sb+3]`, for which the viability change, negative = cytotoxic is 4.31% [at 3.27 µM] (inactive).

The nature of a further assay: qHTS assay to identify small molecule agonists of the sonic hedgehog signaling (Shh) pathway (AID 1259368; calls by dose curve;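 note: NIH/3T3-derived 3T3Gli1-Luc cells carrying a stable Gli1-driven firefly luciferase reporter; nearly all actives have a fitted effect of over 15% in size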). The settings on record: NIH/3T3 Gli1-Luc reporter, luciferase, 24 h; series mostly up to 92.4 µM. The method, boiled down:
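3T3Gli1-Luc (NIH/3T3 clone, stable Gli1-Luc); 4 hr pre-incubation, then cpd in DMSO 24 hr, 37 C/5% CO2; luciferase reagent 30 min RT; luminescence.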
Consider `CCCCCCCCCCCCCCn1cc[n+](C)c1`, for which the Potency result was “inactive”.
Same read-out and setting: then `O=c1c2ccccc2c(=O)c2c1cc(Cl)c1[nH]c3c([nH]c12)c(Cl)cc1c(=O)c2ccccc2c(=O)c13`, with “inactive”; and `CC(Cc1ccc(OCC(=O)O)cc1)NCC(O)c1csc(C(F)(F)F)n1` (centres undefined), with “inactive”; and `O=[N+]([O-])c1ccccc1-c1ccccc1`, with “inactive”.
The same measure, in the same setting: then `CCN(CC)C(=S)S`, with “inactive”; and `Cc1c([N+](=O)[O-])c(C)c([N+](=O)[O-])c(C(C)(C)C)c1[N+](=O)[O-]`, with “inactive”; and `CC(=O)[O-].CC(=O)[O-].CC(=O)[O-].[Cr+3]`, with “inactive”.
For `CCCCON=O`, the Potency entry is “inactive”.
The same measure, in the same setting: then `CCNS(=O)(=O)C(F)(F)C(F)(F)C(F)(F)C(F)(F)C(F)(F)C(F)(F)C(F)(F)C(F)(F)F`, with “inactive”; and `OCC(Br)CBr` (centres undefined), with “inactive”.
`[O]=[Cr][O][Cr]=[O]`: the Potency result is “inactive”.
Turning to `CC(=O)[O-].CC(=O)[O-].O.O.[Zn+2]`, the Potency entry was “inactive”.
Same read-out and setting: the entry for `CC1=C2C[C@H]3[C@@H](CC=C4C[C@@H](O)CC[C@@]43C)[C@@H]2CC[C@]12O[C@@H]1C[C@H](C)CN[C@H]1[C@H]2C` is “inactive”; for `Oc1cc(Cl)c(Cl)c(Cl)c1Cl` it is “inactive”; for `CCCCC(CC)COC(=O)c1ccccc1C(=O)OCC(CC)CCCC` (centres undefined) it is “inactive”.
On the same count and under the same terms, the entry for `CN1C(=O)[C@@H](NC(=O)c2cc3ccccc3[nH]2)N=C(c2ccccc2)c2ccccc21` is “inactive”; for `[Cl-].[Cl-].[Cl-].[Yb+3]` it is “inactive”.
The same measure, in the same setting: the entry for `CSC(=O)c1c(C(F)F)nc(C(F)(F)F)c(C(=O)SC)c1CC(C)C` is “inactive”.
For `C[C@H]1[C@H](c2ccc(Cl)cc2)SC(=O)N1C(=O)NC1CCCCC1`, the Potency result is “inactive”.
Same read-out and setting: then `CNC(C)(C)Cc1ccccc1`, with “inactive”.
Turning to `CCN(CC)CCN1C(=O)CN=C(c2ccccc2F)c2cc(Cl)ccc21`, the Potency entry was “inactive”.
On the same count and under the same terms, then `CC(=O)C(Cl)C(=O)N(C)C` (centres undefined), with “inactive”; and `CCC(C)Nc1c([N+](=O)[O-])cc(C(C)(C)C)cc1[N+](=O)[O-]` (centres undefined), with “inactive”.
As for `CCn1cc[n+](C)c1` (tested in a mixture with another compound), the Potency entry was “inactive”.
Still for that read-out and setting: then `CCC1COC(Cn2cncn2)(c2ccc(Cl)cc2Cl)O1` (centres undefined), with “inactive”; and `O=[N+]([O-])c1ccc(CCl)cc1`, with “inactive”.
With `CC(C)N(C(=O)SC/C(Cl)=C/Cl)C(C)C`, the Potency result was “inactive”.
On the same count and under the same terms, then `O.O.O.O=C([O-])[C@H]([O-])[C@@H]([O-])C(=O)[O-].O=C([O-])[C@H]([O-])[C@@H]([O-])C(=O)[O-].[K+].[K+].[Sb+3].[Sb+3]`, with “inactive”.
Consider `COc1ccc(Cc2nccc3cc(OC)c(OC)cc23)cc1OC`, for which the Potency result is “inactive”.
On the same count and under the same terms, then `CC(C)N(C(=O)CCl)c1ccccc1`, with “inactive”; and `Oc1cccc(Cl)c1Cl`, with “inactive”.
On the same count and under the same terms, then `ClC1=C(Cl)[C@]2(Cl)[C@@H]3[C@H]4C[C@H]([C@@H]5O[C@H]45)[C@@H]3[C@@]1(Cl)C2(Cl)Cl`, with “inactive”.
Take `CC(=O)[O-].CC(=O)[O-].CC(=O)[O-].[Sb+3]`: the activity change was 0.122% [at 3.27 µM, stronger effect = higher value] (inactive).
